Reference: PubChem BioAssay (Tox21)
Values joined by “and” are separate entries in the source; they are usually repeats but may differ in a detail not shown here. Identical values can stand only once. Records with an inconclusive call do not appear. More than one record can exist for a structure, and the calls need not agree. Active and inactive are the calls of the source. Calls follow the shape of the dose curve; as a rule, active = well fitted curve in the direction sought with a large enough effect in the repeat runs; inconclusive = weak or mixed curves; inactive = no such curve, though single readings can be large; an effect the other way counts as inactive or inconclusive.

Columns and labels:
[1] = qHTS RealTime-Glo MT Cell Viability Assay in HEK293 cells - 0 hour (AID 1224880); also: top concentration of the series differs between compounds; nearly all actives have a fitted effect of over 45% in size
In short: (§1)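 600 HEK293 cells per well, dispensed already mixed with RealTime-Glo MT reagents. Compound dosing came 5 h later. The same wells were read for luminescence at 0, 8, 16, 24, 32 and 40 h of exposure at 37 C.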

[2] = A CellTox Green Cytotoxicity Assay to monitor cytotoxicity in HEK293 cells - 32 hour (AID 1224881); also: nearly all actives have a fitted effect of over 40% in size; also: potency is read from the fitted curve at half-maximal effect
In short: (§2)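 Dead-cell fluorescence measured kinetically: asymmetric cyanine dye, HEK293, 600 cells/well, 5 h settle, 23 nL cpd/DMSO, 37 C, reads 0–40 h every 8 h.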

[3] = A CellTox Green Cytotoxicity Assay to monitor cytotoxicity in HepG2 cells - 0 hour (AID 1224882); also: nearly all actives have a fitted effect of over 35% in size
In short: (§3)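 First, HepG2 cells (600/well) mixed with reagent were plated; second, after 5 h at 37 C they received compounds via pintool; third, fluorescence was measured at 0 h through 40 h at 8 h intervals.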

[4] = A CellTox Green Cytotoxicity Assay to monitor cytotoxicity in HepG2 cells - 32 hour (AID 1224883); also: nearly all actives have a fitted effect of over 50% in size; also: potency is read from the fitted curve at half-maximal effect
In short: as §3

[5] = A CellTox Green Cytotoxicity Assay to monitor cytotoxicity in HEK293 cells - 8 hour (AID 1224884); also: nearly all actives have a fitted effect of over 35% in size; also: potency is read from the fitted curve at half-maximal effect
In short: as §2

[6] = qHTS RealTime-Glo MT Cell Viability Assay in HepG2 cells - 16 hour (AID 1224885); also: nearly all actives have a fitted effect of over 50% in size
In short: (§4)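 Viability was tracked continuously by NanoLuc luminescence from prosubstrate reduced by living HepG2 cells, at successive time points over 40 h of compound exposure. Cells with reagent were preincubated 5 h at 37 °C before compound addition.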

[7] = qHTS RealTime-Glo MT Cell Viability Assay in HEK293 cells - 24 hour (AID 1224886); also: nearly all actives have a fitted effect of over 50% in size; also: potency is read from the fitted curve at half-maximal effect
In short: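 Viability tracked continuously by luminescence as live cells reduce a prosubstrate for NanoLuc; HEK293 cells preincubated 5 h, compound-treated at 37 C, and read at 0, 8, 16, 24, 32 and 40 h.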

[8] = qHTS RealTime-Glo MT Cell Viability Assay in HEK293 cells - 8 hour (AID 1224887); also: nearly all actives have a fitted effect of over 50% in size; also: potency is read from the fitted curve at half-maximal effect
In short: as §1

[9] = A CellTox Green Cytotoxicity Assay to monitor cytotoxicity in HEK293 cells - 16 hour (AID 1224888); also: nearly all actives have a fitted effect of over 35% in size
In short: as §2

[10] = qHTS RealTime-Glo MT Cell Viability Assay in HepG2 cells - 0 hour (AID 1224889); also: nearly all actives have a fitted effect of over 50% in size
In short: as §4

Measured: Potency

CC(=O)CC/C=C(\C)CCC=C(C)C
inactive: all assays above

CCCCCCCCCCCO
inactive: all assays above

COC(C)COC(C)COC(C)CO (stereo not given)
inactive: all assays above

CCCCC/C=C/C=C/C=O
active: [2] 54.5 µM | [4] 54.5 µM and 54.9 µM
inactive: all other assays above

O=CCc1ccccc1
inactive: all assays above

O=Cc1ccccc1O
inactive: all assays above

C=CC(C)(CCC=C(C)C)OC(C)=O (stereo not given)
inactive: all assays above

CC(C)OB(OC(C)C)OC(C)C
inactive: all assays above

Cc1ccc(C(=O)c2cc(O)c(O)c([N+](=O)[O-])c2)cc1
inactive: all assays above

c1ccc(Nc2ccccc2)cc1
38.9 µM (active) and inactive: [4]
21.9 µM (active) and inactive: [2]
17.4 µM (active) and inactive: [7]
inactive: all other assays above

CC(C)OC=O
inactive: all assays above

Nc1ccc(S(=O)(=O)Nc2cnc3ccccc3n2)cc1
inactive: all assays above

CCCCCCCCCC(=O)OC
inactive: all assays above

CCCCOCCOCCOCCO
inactive: all assays above

CN1C(C(=O)Nc2ccccn2)=C(O)c2ccccc2S1(=O)=O
inactive: all assays above

Cc1[nH]c(=O)c(C#N)cc1-c1ccncc1
inactive: all assays above

CC(C(=O)O)c1cccc(C(=O)c2ccccc2)c1 (stereo not given)
inactive: all assays above

Cc1c(C(N)=O)cc([N+](=O)[O-])cc1[N+](=O)[O-]
inactive: all assays above

COC(=O)Nc1nc2ccc(S(=O)c3ccccc3)cc2[nH]1 (stereo not given)
inactive and 952 nM (active): [4]
inactive and 1.69 µM (active): [8]
active: [7] 952 nM
inactive: all other assays above

Cc1cccc(N(C)C(=S)Oc2ccc3ccccc3c2)c1
inactive: all assays above

O=C(c1ccccc1)c1ccc(O)cc1O
inactive and 43.6 µM (active): [4]
inactive: all other assays above

Nc1ncn([C@@H]2O[C@H](CO)[C@@H](O)[C@H]2O)c(=O)n1
inactive: all assays above

Clc1nc(Cl)c(Cl)c(Cl)c1Cl
inactive: all assays above

O=C=Nc1ccc(Cc2ccc(N=C=O)cc2)cc1
inactive: all assays above

CCOC(=O)C(C#N)=C(c1ccccc1)c1ccccc1
inactive: all assays above

CC1=CCC(C(C)(C)O)CC1 (stereo not given)
inactive and 17.4 µM (active): [5]
inactive and 21.9 µM (active): [4]
inactive: all other assays above

CC(C)(C)NC(=O)[C@H]1CC[C@H]2[C@@H]3CC[C@H]4NC(=O)C=C[C@]4(C)[C@H]3CC[C@]12C
inactive: all assays above

Cc1cccc(C(=O)O)c1
inactive: all assays above

c1cc(-c2ccncc2)ccn1
inactive: all assays above

Nc1ncnc2nc[nH]c12
inactive: all assays above

O=c1oc(=O)c2cc3c(=O)oc(=O)c3cc12
inactive: all assays above

c1ccc2cc(Nc3ccc(Nc4ccc5ccccc5c4)cc3)ccc2c1
inactive: all assays above

CN(C)C(=N)N=C(N)N
inactive: all assays above

c1ccc2c(c1)c1cccc3ccc4cccc2c4c31
inactive and 19.5 µM (active): [7]
inactive: all other assays above

OC(CCl)CCl
inactive: all assays above

O=P(O)(O)O
inactive: all assays above

c1ccc2c(c1)Oc1ccccc1S2
49.8 µM (active) and inactive: [2]
inactive: all other assays above
